Tb PGK inh: qHTS Assay to Find Inhibitors of Phosphoglycerate Kinase. 380,000 compounds, 0.043% hits. PGK/GAPDH coupled, Kinase-Glo luminescence, 60 min. Phosphoglycerate kinase, glycosomal (Trypanosoma brucei brucei), P07378. Potency, µM (top dose mostly 57.5 µM), without a hit: at the top dose activity change, negative = inhibition, hits mostly inhibitors; also: nearly all actives have a fitted effect of over 60% in size
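Luminescent ATP detection (Kinase-Glo Plus) follows a 60-minute room-temperature incubation, with wells lacking PGK as controls. Buffer: 100 mM TEA (pH 7.6), 5 mM MgCl2, 0.01% Tween-20. Coupling enzyme GAPDH (100 nM final) supplies unstable 1,3-BPG in-well.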
RECQ1 inh: qHTS Assay for Inhibitors of RecQ-Like Dna Helicase 1 (RECQ1); ATP-dependent DNA helicase Q1 (Homo sapiens), P46063; RECQ1 DNA unwinding, red fluorescence kinetic read; Potency, µM (highest dose often 57.3 µM), inactives show top-dose activity, negative = inhibition, hits mostly inhibitors; 240,000 compounds, 0.54% hits; AID 2549, 2010;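 also: plate controls were vehicle for no effect and no enzyme for full effect; nearly all actives have a fitted effect of over 30% in size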
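50 nM RECQ1T1 preincubated 15 min with compound in Tris pH 8.0 buffer with MgCl2, DTT, Tween-20 and 2.5 ug/ml poly(dI-dC); started with 200 nM TAMRA/BHQ-2 forked duplex and 2 mM ATP. Unwinding read as fluorescence (525/598 nm), two reads 2 h apart.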
TDP1 block: qHTS Assay for Inhibitors of Tyrosyl-DNA Phosphodiesterase (TDP1); Tyrosyl-DNA phosphodiesterase 1 (Homo sapiens), Q9NUW8; recombinant TDP1, AlphaScreen DNA substrate cleavage; Potency, µM (series often up to 130 µM), inactives show at the top dose activity change, negative = inhibition, most hits filed as inhibitors; 350,000 compounds, 0.28% hits; AID 485290, 2010; also: nearly all actives have a fitted effect of over 40% in size
Target sequence (Q9NUW8 whole entry, looked up): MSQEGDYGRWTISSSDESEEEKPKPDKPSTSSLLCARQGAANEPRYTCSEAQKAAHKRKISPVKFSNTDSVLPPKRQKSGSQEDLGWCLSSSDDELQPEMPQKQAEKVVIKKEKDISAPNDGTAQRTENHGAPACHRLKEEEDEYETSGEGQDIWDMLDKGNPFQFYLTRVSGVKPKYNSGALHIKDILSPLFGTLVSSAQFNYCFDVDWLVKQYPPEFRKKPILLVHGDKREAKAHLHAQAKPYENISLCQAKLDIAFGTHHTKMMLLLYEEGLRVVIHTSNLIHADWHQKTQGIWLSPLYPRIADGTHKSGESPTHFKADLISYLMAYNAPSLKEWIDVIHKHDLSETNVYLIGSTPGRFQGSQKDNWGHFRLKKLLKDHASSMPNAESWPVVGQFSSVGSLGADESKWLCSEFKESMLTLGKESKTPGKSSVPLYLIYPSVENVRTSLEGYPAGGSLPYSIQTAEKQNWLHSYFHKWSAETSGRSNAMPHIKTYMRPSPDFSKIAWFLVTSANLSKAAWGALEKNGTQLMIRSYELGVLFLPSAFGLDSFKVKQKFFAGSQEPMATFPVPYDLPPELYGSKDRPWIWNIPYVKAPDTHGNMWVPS
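Here, a 5' biotin and 3' phosphotyrosine-FITC DNA oligonucleotide reports Tdp1 activity: intact substrate bridges AlphaScreen beads, while cleavage leaves a 3' phosphate and drops signal. All incubations at room temperature.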
GLS inh: qHTS for Inhibitors of Glutaminase (GLS); Glutaminase kidney isoform, mitochondrial (Homo sapiens), O94925; GLS enzymatic activity, qHTS titration; Potency, µM (doses to about 45.5 µM), inactives show at the highest dose activity change, negative = inhibition, usual class: inhibitors; 410,000 compounds, 0.21% hits; AID 624170, 2012
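Human kidney-isoform GLS in 45 mM KH2PO4 pH 8.2, 0.02% Tween-20, with compound, started with 1mM L-Glutamine (added stock). Glutamate oxidase/HRP/Amplex red coupled fluorescence read at start and after 30 min at RT.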
BLM helicase inh: qHTS Assay for Inhibitors of Bloom's syndrome helicase (BLM). recombinant BLM DNA unwinding, fluorescence dequenching. Potency, µM (series often up to 56.1 µM), for the others: at the highest dose activity change, negative = inhibition, most hits filed as inhibitors. 350,000 compounds, 0.2% hits;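 also: plate controls were vehicle for no effect and no enzyme for full effect; nearly all actives have a fitted effect of over 35% in size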
APE1 inh: qHTS Assay for Inhibitors of the Human Apurinic/apyrimidinic Endonuclease 1 (APE1); Potency, µM (top dose mostly 65.8 µM), for inactives: at the top dose activity change, negative = inhibition, most hits filed as inhibitors; DNA repair nuclease/redox regulator APEX1 (Homo sapiens), P27695; AID 2517, 2012; recombinant APE1, TAMRA/BHQ-2 abasic DNA cleavage fluorescence; 350,000 compounds, 0.35% hits;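 also: plate controls were vehicle for no effect and reference inhibitor for full effect; nearly all actives have a fitted effect of over 55% in size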
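Activity was derived from the fluorescence gain between first and third kinetic reads (60 s intervals, ex 525/em 598 nm) after 50 nM THF-abasic TAMRA/BHQ-2 duplex was added to 0.75 nM APE1 preincubated 15 min with compound.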
Numbers without * were called inactive; i = inactive; ? = inconclusive; . = no result shown; ! = a repeat was not active; [ ] = remark or other dose. Rows were chosen to be rich in hits. Some 0.85% of all compounds tested hit in one or more screens of this group. Calls follow the shape of the dose curve; as a rule, active = well fitted curve in the direction sought with a large enough effect; inconclusive = small, poorly fitted or top-dose-only effect, or another doubt; inactive = no such curve, though single readings can be large; an effect the other way counts as inactive or inconclusive. Unless noted, % is scaled to controls: 0 for no effect and ±100 for the full control effect; potency is read from the fitted curve at half-maximal effect.

SMILES	Tb PGK inh	RECQ1 inh	TDP1 block	GLS inh	BLM helicase inh	APE1 inh
CO[C@H]1[C@@H](O)[C@H](N)[C@@H](O[C@H]2O[C@@H]([C@H](C)N)CC[C@H]2N)[C@H](O)[C@@H]1N(C)C(=O)CN	.	.	.	1%	.	.
COc1cc2c(cc1OC)[C@@H](Cc1cc(OC)c(OC)c(OC)c1)[N@+](C)(CCCOC(=O)CC/C=C/CCC(=O)OCCC[N@+]1(C)CCc3cc(OC)c(OC)cc3[C@H]1Cc1cc(OC)c(OC)c(OC)c1)CC2	.	.	.	12%	.	.
CC(C)(C)OC(=O)C[C@H]1C/C=C\C[C@@H](CC(=O)NCCO)C(=O)N2CCC[C@H]2COC1=O	-6%	.	0%	0%	.	4%
Nc1ccc(O)c(C(=O)O)c1	.	7.1µM*	.	16µM*	-13%	7.1µM*
CC1(C)C=Cc2cc3ccc(=O)oc3cc2O1	10%	13%	-10%[56.1 µM]	4%	-5%	-14%
O=C1/C(=C\c2ccco2)SC(=S)N1Cc1ccccc1	-2%	32µM*	8%	-2%	-22%	?
O=C(O)[C@@H](O)[C@@H](O)[C@H](O)[C@H](O)CO	.	-15%	7.9µM*!	-1%	-7%	?
O=C(CCN1C(=O)/C(=C\c2ccco2)SC1=S)Nc1ccc(C(=O)O)c(O)c1	-21%	.	.	?	-8%	?
Cc1cccc([S+](=O)([O-])NC2CCN(C#N)CC2)c1	.	.	0%	.	.	.
O=C(COC(=O)c1ccc2ncsc2c1)NC(=O)C1CCCCC1	.	.	1%	.	.	.
CCOC(=O)c1cc(-c2ccc(/C=C3/C(=O)N(c4ccc(C(=O)O)cc4)N=C3C)o2)ccc1Cl	-11%	.	.	0%	-1%	8.4µM*
Cc1ccc(CNC(=O)CCS(=O)(=O)c2ccc(Cl)cc2)cc1	-19%	3%	-3%	-12%	0%	2%
COc1ccc(NC(=O)c2cc3cccc(OC)c3oc2=Nc2ccc(C(=O)O)cc2)cc1OC	0%	-5%	5%	6.3µM*	-4%	?
C=C1C(=O)O[C@H]2[C@H]1CC/C(C)=C\CC[C@@]1(C)O[C@@H]21	.	.	.	.	.	2%[21 µM]
CCN1CCN(c2cc(-c3ccc(F)cc3)c3c(n2)CCCCCC3)CC1	.	.	.	11%	.	.
CC(=O)OC[C@]12CC[C@H]3[C@@](C)(CC[C@H]4C(C)(C)CCC[C@]34C)[C@@H]1C[C@H](C1=CC(=O)O[C@@H]1OC(C)=O)O2	.	.	-11%	.	.	13µM*
CC(=O)Nc1ccc2nc3c(=O)[nH]c(=O)[nH]c3nc2c1	.	.	?	.	11µM*	.
Cc1ccc(NC(=O)CN2C(=O)N/C(=C/c3ccccc3OCc3cccc(C(=O)O)c3)C2=O)cc1	22µM*	.	6%[0.0935 µM]	0%	?	19µM*
c1ccc(C2CN3CCSC3=N2)cc1 (configuration not stated)	-5%	-6%	8%	-6%	-2%	-3%
O=S(=O)(c1ccsc1)N1CCN(c2nc(-c3cccs3)nc3ccccc23)CC1	.	.	-5%	.	.	.
CC(C)(C)c1csc(NNC(=O)c2ccc(Br)cc2)n1	12%	i	6%	5µM*	-9%	-2%
O=S(=O)(c1ccc2c(c1)OCCO2)N1CCN(S(=O)(=O)c2c(F)ccc(O)c2F)CC1	.	.	-1%	.	.	.
O=C1/C(=C\c2ccco2)SC(=S)N1C1CCS(=O)(=O)C1 (configuration not stated)	-3%	?	-5%	0%	-15%	20µM*
COc1cc(/C=C(\CCC(=O)O)c2nc3ccccc3s2)ccc1OCC(=O)Nc1c(Cl)cccc1Cl	?	.	28µM*	10µM*	.	?
COC(=O)\C(C(C)=O)=C(/C=C/C=C/C=C/N(C)C)N(C)C	?	25µM*	3.2µM*	11µM*	-16%	7.9µM*
SMILES	Tb PGK inh	RECQ1 inh	TDP1 block	GLS inh	BLM helicase inh	APE1 inh
NNC(=O)c1cc2c(ccc3ccccc32)o1	-7%	6%	5%	22µM*	3%	2%
COc1cccc(/C=N/NC(=O)c2c(C)nc3ccc(Br)cn23)c1O	-13%	-17%	56µM*	9%	-23%	1%
Cc1cc(N/N=C/c2ccc(O)cc2)nc(NS(=O)(=O)c2ccccc2)n1	25µM*	-1%	16µM*	13µM*	2%	10µM*
COc1cccc(Nc2nc(C#N)nc(NC3CCCC3)n2)c1	.	.	-3%	.	.	.
CCCCc1cc2c(=O)c(C(=O)OC)c[nH]c2cc1OCc1ccccc1	.	.	.	1%	.	.
O=C(CNC(=O)c1ccccc1Cl)OC(C(=O)Nc1cc(C(F)(F)F)ccc1Cl)c1ccccc1 (configuration not stated)	.	.	-3%	.	.	.
CN(C)c1ccc(O)c2c1CC1CC3C(N(C)C)C(=O)C(C(N)=O)=C(O)[C@@]3(O)C(=O)C1=C2O (some centres not stated)	1%	.	.	56%	.	.
O=C(N/N=C/c1cc(Br)c(Br)o1)c1ccc2c(c1)OCCO2	-8%	?	1%	21%	3%	32µM*
Cc1cccc(C)c1-n1c(SCC(=O)Nc2ccc(F)cc2)nnc1-c1cccc([S+](=O)([O-])N2CCCC2)c1	.	.	.	.	.	-3%
Cn1c2ccsc2c2cnn(Cc3ccccc3F)c(=O)c21	.	.	-3%	.	.	.
CCCn1c(N)c(C(=O)CSc2nc3ncc(Cl)cc3[nH]2)c(=O)n(C)c1=O	0%	.	28µM*	-9%	.	?
CCOc1cc(/C=N/NC(=O)C(=O)N/N=C/c2ccc(O)c(OCC)c2)ccc1O	0%	.	.	-24%	-7%	-4%
CC(C)(C)c1cccc(C2(O)C(=O)c3ccccc3C2=O)c1O	-1%	i	0%	4%	-4%	-8%
CCCCC(=O)O[C@]1(C(=O)CO)CCC2C3CCC4=CC(=O)CCC4(C)C3C(O)CC21C (some centres not stated)	.	.	.	1%	0%	.
COc1cc(/C=N/NC(=O)Cn2cnc3ccccc3c2=O)ccc1O	2%	-7%	-1%	20µM*	-2%	4%
COc1ccccc1Nc1n[nH]c(=S)s1	-1%	?	8%	10µM*	0%	14%
COc1ccc(/C=N/N(C)C2=NS(=O)(=O)c3ccccc32)cc1	-13%	.	.	-7%	-4%	-17%

Source: PubChem
